A number with no mark means an inactive call.
Test system: Vero E6 infected with SARS-CoV-2
Experiment: inhibition of SARS-CoV-2 cytopathic effect; higher = more antiviral protection, active = above 15
Conditions: 48 h

Compound	inhibition of SARS-CoV-2 cytopathic effect (1 nM)	inhibition of SARS-CoV-2 cytopathic effect (8.33 nM)	inhibition of SARS-CoV-2 cytopathic effect (100 nM)	inhibition of SARS-CoV-2 cytopathic effect (833.33 nM)	inhibition of SARS-CoV-2 cytopathic effect (10000 nM)
Clc1ccc2c(NCCNc3ccnc4cc(Cl)ccc34)ccnc2c1	-2.64%	0.71%	5.21%	0.16%	0%
N#Cc1cc(F)cc(-c2nc(-c3ccc(F)cn3)no2)c1	0.6%	2.48%	1.15%	-0.25%	2.97%
CC/C(=C(/c1ccc(OCCN(C)C)cc1)c1cccc(O)c1)c1ccccc1 [droloxifene]	0.66%	-1.2%	1.69%	0.64%	34.5% (active)
N#Cc1ncccn1 [2-cyanopyrimidine]	4.29%	5.63%	4.71%	6.33%	4.34%
CNC(=O)Oc1ccccc1OC(C)C [propoxur]	2.55%	4.24%	3.02%	2.09%	2.81%
O=C(NCC1CCCCN1)c1cc(OCC(F)(F)F)ccc1OCC(F)(F)F (stereo not given) [flecainide]	-1.39%	1.45%	-0.28%	3.98%	-3.89%
CCc1cc(Cl)c(OC)c(C(=O)NC[C@@H]2CCCN2CC)c1O [eticlopride]	-0.43%	-0.67%	1.17%	0.92%	3.78%
CC(O)c1cc(C(=O)N[C@@H](C)Cn2ccc(-c3ccc(C#N)c(Cl)c3)n2)n[nH]1 (stereo not given in full)	1.69%	0.5%	0.89%	-0.69%	0.64%
O=C(O)COc1cccc(CN(Cc2ccc(-n3cccn3)cc2)S(=O)(=O)c2cccnc2)c1 [taprenepag]	0.31%	-1.59%	-0.6%	-0.14%	0.98%
COc1ccc2c(c1)c(CC(=O)N1CCOCC1)c(C)n2C(=O)c1ccc(Cl)cc1	0.39%	-0.48%	1.8%	-0.58%	-0.85%
CNC(=O)c1cc(COc2nnc(Nc3ccc(Cl)cc3)c3ccoc23)ccn1 [telatinib]	0.06%	2.23%	-1.3%	0.04%	0.53%
CN1CC(O)C2=C/C(=N/NC(N)=O)C(=O)C=C21 (stereo not given) [carbazochrome]	2.27%	3.04%	-0.28%	-1.11%	0.54%
CC(SC(=O)c1cccs1)C(=O)NCC(=O)O (stereo not given) [stepronin]	2.01%	-0.48%	1.48%	0.5%	-1.74%
CCN(CC)C(=O)N[C@H]1C[C@@H]2c3cccc4[nH]cc(c34)C[C@H]2N(C)C1 [terguride]	-0.35%	-0.23%	-0.57%	-2.15%	-0.04%
O=S1(=O)CCN(CN2CCS(=O)(=O)NC2)CN1 [taurolidine]	0.08%	2.04%	-0.86%	-0.85%	0.19%
CC(=O)NS(=O)(=O)c1ccc(NC(=O)c2ccccc2C(=O)O)cc1 [phthalylsulfacetamide]	-0.71%	-1.43%	-0.27%	0.53%	-0.38%
Cc1ccc(S(=O)(=O)Nc2ccc3c(c2)c(C(=O)C(F)(F)F)cn3CC(=O)N[C@@H](CC(C)C)C(=O)O)cc1	0.38%	-1.93%	-1.37%	0.8%	3.55%
O=C(O)C1=C[C@@H](O)[C@@H](O)[C@H](O)C1 [shikimic-acid]	2.18%	1.14%	0.89%	2.68%	0.85%
O=C(O)C[C@H](O)C[C@H](O)/C=C/c1c(C2CC2)nc2ccccc2c1-c1ccc(F)cc1 [pitavastatin]	1.96%	3.86%	3.12%	2.39%	6.01%
CCOC(=O)[N-]c1c[n+](N2CCOCC2)no1 [molsidomine]	-0.39%	1.12%	2.15%	1.58%	-0.19%
CC(C)CCN1c2nc(Nc3cc(F)c(O)c(F)c3)ncc2N(C)C(=O)[C@@H]1C	-1.15%	-2.75%	-6.09%	-0.02%	8.71%

Compound	inhibition of SARS-CoV-2 cytopathic effect (1 nM)	inhibition of SARS-CoV-2 cytopathic effect (8.33 nM)	inhibition of SARS-CoV-2 cytopathic effect (100 nM)	inhibition of SARS-CoV-2 cytopathic effect (833.33 nM)	inhibition of SARS-CoV-2 cytopathic effect (10000 nM)
O=C1NC(=O)c2cc(Nc3ccc(F)cc3)c(Nc3ccc(F)cc3)cc21	1.21%	-0.56%	-1.81%	0.4%	10.3%
Clc1ccc(N/N=C(\c2ccccc2)c2ccccn2)nc1	-0.45%	-0.79%	-1.98%	9.6%	16.5% (active)
O=C(NOCC(O)CO)c1cc(Br)c(F)c(F)c1Nc1ccc(I)cc1F (stereo not given)	-0.27%	-0.08%	-8.55%	-10%	-12.5%
CC(C)n1nnc2cc(C(=O)O)ccc21	2.69%	0.35%	-0.23%	-0.38%	-1.63%
CNC(=O)c1ccccc1Nc1cc(Nc2ccc(N3CCOCC3)cc2OC)ncc1C(F)(F)F	0.1%	-1.1%	-2.99%	-4.38%	-3.64%
C[C@@H]1COCCN1c1cc(C2([S@](C)(=N)=O)CC2)nc(-c2ccnc3[nH]ccc23)n1	-1.91%	-1.92%	0.5%	1.27%	1.76%
NC(=O)N1c2ccccc2CC(O)c2ccccc21 (stereo not given) [licarbazepine]	-1.75%	1.29%	-0.88%	-6.25%	0.95%
Cc1cc(-c2nc3cc(F)ccc3s2)ccc1NC(=O)[C@@H](N)CCCCN [phortress]	-1.03%	-0.88%	-0.54%	-2.21%	-5.43%
Cc1ccc(Cl)c(OC[C@H](O)CNC(C)C)c1 [1-(2-chloro-5-methylphenoxy)-3-(isopropylamino)-2-propanol]	0.19%	-0.3%	-0.68%	0.3%	-2.47%
C[C@]12CCC(=O)C=C1CC[C@@H]1[C@@H]2C(=O)C[C@]2(C)C(=O)CC[C@@H]12 [adrenosterone]	0.47%	-2.37%	0.08%	1.4%	2.11%
c1ccc(-c2ccc(C(c3ccccc3)n3ccnc3)cc2)cc1 (stereo not given) [bifonazole]	3.05%	3.28%	4.39%	-11.6%	15.4% (active)
O=c1cc(N2CCOCC2)oc2c1ccc1ccccc12	-1.26%	2.98%	-0.06%	0.08%	-1.32%
CC(C)(C)NCC(O)c1ccccc1Cl (stereo not given) [tulobuterol]	2.01%	1.33%	-0.63%	-10.6%	2%
CNCCC=C1c2ccccc2C=Cc2ccccc21 [norcyclobenzaprine]	-0.66%	3.83%	-2.37%	-0.19%	-7.92%
Cc1cc(C(C)(C)C)cc(C)c1CC1=NCCN1 [xylometazoline]	-7.36%	-8.77%	-5.88%	-7.35%	-6.68%
CCCCCCCCCCCCCCCC[N+](C)(C)Cc1ccccc1 [benzyldimethylhexadecylammonium]	2.1%	0.11%	-1.57%	-0.97%	-13.2%
Fc1ccccc1CNCc1ccc(-c2ccnc3[nH]ccc23)cc1	4.68%	2.19%	0.04%	-1.5%	-7.9%
Fc1ccc(C(c2ccccc2)(c2ccccc2F)n2ccnc2)cc1 (stereo not given) [flutrimazole]	-1.84%	-3.27%	-4.23%	-1.83%	-1.07%
Nc1nc2c(cnn2CCc2ccccc2)c2nc(-c3ccco3)nn12	1.74%	1.86%	-4.65%	-2.26%	-2.96%
CN(C)CCOC(C)(c1ccccc1)c1ccccn1 (stereo not given) [doxylamine]	-1.38%	-0.13%	-1.73%	1.53%	1.43%
